This is one part of the list. Values without a mark were called inactive. Calls of active or inactive are those of the source. Rule as the data show it: active = inhibition above about 22%; inactive = the rest.
Test: HEK cell viability loss – luminescence, cytotoxicity control for IDE inhibitor project (AID 449730);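 also: 0% = vehicle wells and 100% = reference cytotoxic drug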
Settings: HEK293 cytotoxicity, ATP luminescence; at 5.59 µM; stronger effect = higher value
With Cc1c(C(=O)Nc2cccc(-c3nnc4n3CCCCC4)c2)oc2ccccc12 the inhibition was 21.4%. Compound N#C/C(=C\c1ccc(N2CCOCC2)o1)C(=O)N1CCOCC1 has an inhibition of 8.42%. For O=C(Oc1c(-c2ccco2)oc2ccccc2c1=O)c1cccnc1, the inhibition was 8.69%. CC1(C)Cc2cccc(OCC(=O)N3CCN(c4ccc([N+](=O)[O-])cc4)CC3)c2O1 gave an inhibition of 19.7%. Compound CC(=O)c1cc(NC(=O)c2ccccc2)c(=O)oc1/C=C/N(C)C has an inhibition of 5.05%. In the case of CCN(CC)c1ccc2cc(C(N)=O)/c(=N\NC(=O)c3ccncc3)oc2c1, the inhibition is reported as 28.8% (active). In the case of C=CCC1=C/C(=C\c2c(N)n3nc(CC(=O)N4CCOCC4)sc3nc2=O)C=C(OC)C1=O, the inhibition is reported as 12.5%. Cn1c2ccccc2c2cc(/C=C(\NC(=O)c3ccccc3)C(=O)NCC(=O)O)ccc21 showed an inhibition of 5.76%. Compound Cc1cccc(N2CCN(C(=O)c3cccc(N4C(=O)C5C6C=CC(C6)C5C4=O)c3)CC2)c1C (stereo not given) has an inhibition of 17.6%. With COc1cc(/C=C(\C#N)c2nc3ccccc3[nH]2)ccc1O the inhibition was 21.9%. Compound CCCc1nc(SCC(=O)Nc2ccc(S(=O)(=O)N(C)C)cc2)c2ccccc2n1 has an inhibition of 21.9%. With O=C(/C=C/c1ccc(OCc2c(F)cccc2Cl)cc1)N1CCOCC1 the inhibition was 67.9% (active). For Cc1nn(C)cc1C(=O)c1ccccc1, the inhibition was 5.03%. For O=C(CCc1ccc(S(=O)(=O)N2CCOCC2)cc1)Nc1ccc2ccccc2c1, the inhibition was 13.4%. Compound COc1cc(/C=C2/SC(=S)N(Cc3ccccc3)C2=O)cc(OC)c1O has an inhibition of 19.6%. CCN1CCCC1CNc1ncnc2c1[nH]c1ccc(F)cc12 (stereo not given) gave an inhibition of 8.81%. In the case of CN1/C(=c2/s/c(=C3/C(=O)N(c4ccccc4)NC3=Nc3ccccc3)n(C)c2=O)C(C)(C)c2ccccc21, the inhibition is reported as 11.6%. With CCC(=C/c1sc2ccc3ccccc3c2[n+]1C)/C=C1\Sc2ccc3ccccc3c2N1C the inhibition was 110% (active). CCCCc1cc(=O)oc2c(C)c(OCC(=O)N3CCC(C(N)=O)CC3)ccc12 showed an inhibition of 11.7%. In the case of CCOc1cc2c(Cl)ncnc2c(OCC)c1OCC, the inhibition is reported as 6.67%.
